# Sampled rows, rich in hits. Any-hit rate of the full collection: about 19%.
# DT40 TDP1 CPT – DT40-hTDP1 cell growth loss with CPT. AID 686979. 12% of 420,000 active. chicken DT40 Tdp1-/-;hTDP1 cells + 20 nM CPT, ATP luminescence, 48 h. Potency, µM (top dose mostly 46.2 µM), for inactives: at the top dose activity change, negative = growth inhibition, most hits filed as inhibitors; also: potency is read from the fitted curve at half-maximal effect; nearly all actives have a fitted effect of over 55% in size
#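 Cell growth measured by CellTiter-Glo luminescence after a minimum 48 h, 37 C compound exposure with 20 nM CPT in Tdp1-knockout DT40 cells stably expressing hTDP1, seeded 400/well; qHTS titration format.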
# HT1080 IDH1KD tx – HT-1080 IDH1 knockdown cell toxicity (counter line). HT-1080 IDH1 knockdown viability, ATP luminescence, 48 h. Potency, µM (highest dose often 46.1 µM), for the others: at the highest dose activity, negative = toxicity, actives largely listed as cytotoxic. 2% of 360,000 active. AID 686971;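 also: potency is read from the fitted curve at half-maximal effect; 0% = DMSO wells and -100% = cell-free medium wells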
#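 After a 2 h attachment period, IDH1KD HT-1080 cells took pin-transferred compound for 48 h at 37 °C; ATP-based luminescence after 10 min room-temperature reagent incubation reported viability.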
# HT1080-NT tox – kills 2HG-producing HT-1080-NT fibrosarcoma cells | HT-1080-NT fibrosarcoma viability, CellTiter-Glo ATP luminescence, 48 h | Potency, µM (highest dose often 46.1 µM), inactives show at the top dose activity, negative = less viability, most hits filed as cytotoxic | 1.6% of 360,000 active;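 also: NT is the 2HG producing partner of a matched IDH1 knockdown line; potency is read from the fitted curve at half-maximal effect; 0% = DMSO-treated cells and -100% = media-only wells without cells; nearly all actives have a fitted effect of over 55% in size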
#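 Toxicity toward the 2HG-producing NT line was scored as %Activity, normalised to DMSO and no-cell wells, from CellTiter-Glo luminescence after 48 hours' treatment.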
# TDP1 cell noCPT – qHTS for Inhibitors of human tyrosyl-DNA phosphodiesterase 1 (TDP1): qHTS in cells in absence of CPT; Potency, µM (doses to about 46.2 µM), for inactives: at the top dose activity change, negative = growth inhibition, actives largely listed as inhibitors; DT40 Tdp1-/- hTDP1 cells, no CPT, ATP luminescence, 48 h; 15% of 420,000 active; AID 686978, 2013; also: potency is read from the fitted curve at half-maximal effect; nearly all actives have a fitted effect of over 55% in size
#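 Chicken DT40 Tdp1-/- cells complemented with human TDP1, screened without camptothecin (DMSO vehicle only), 400 cells/well. Compounds pin-transferred, cells incubated at 37 °C for at least 48 hr. Growth read as ATP-dependent luminescence (CellTiter-Glo, 30 min at RT).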
# IL1B secr inh – blocks inflammasome-driven IL-1 beta release; THP-1 LPS/ATP IL-1B secretion, AlphaLISA, 16 h; active compounds read low; 4.7% of 360,000 active; activity change, % at 57.5 µM; in the data active = activity change below about -50%; inconclusive = mostly about -30% to -49%
#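 THP-1 cells pretreated 1 hr with compounds (up to 57.5 uM final), then stimulated with LPS (250 ng/mL final) plus ATP (1.25 mM final); secreted IL-1B measured by AlphaLISA after 16 hr, decreased signal indicating inhibition.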
# * marks the source's active call; other numbers are inactive results; ? = inconclusive; nt = no result given; [ ] = another dose, or the depositor's remark. Unless noted, calls follow the shape of the dose curve; as a rule, active = well fitted curve in the direction sought with a large enough effect; inconclusive = small, poorly fitted or top-dose-only effect, or another doubt; inactive = no such curve, though single readings can be large; an effect the other way counts as inactive or inconclusive. Unless noted, % is scaled to controls: 0 for no effect and ±100 for the full control effect.
SMILES,DT40 TDP1 CPT,HT1080 IDH1KD tx,HT1080-NT tox,TDP1 cell noCPT,IL1B secr inh
CCc1nnc(NS(=O)(=O)c2ccc(N=CC3=C(O)CC(C)(C)CC3=O)cc2)s1,-14%,1%,0%,-14%,31
Cc1ccc(C(C)C)cc1OCC(=O)N1CCN(C(=O)c2ccco2)CC1,-9%,8%,11%,-19%,-13
Cc1ccc2nc(NC(=O)C3CCN(c4ncnc5sc(C)c(C)c45)CC3)sc2c1,13µM*,-2%,-5%,?,6
CCOC(=O)c1cc(C)n(CC2CCC(C(=O)Nc3ccc(OCC)cc3)CC2)c1C (centres undefined),16µM*,nt,nt,21µM*,nt
CCn1c(/C=C/Nc2ccccc2)[n+](CC)c2ccc(Cl)cc21,23µM*,-18%,0%,21µM*,-3
O=C(N/C(=C\c1ccccc1)C(=O)N1CCOCC1)c1ccccc1Cl,6%,13%,3%,6%,7
Cc1cccc(C2(c3cccc(C)c3)CC2C(=O)Nc2ccc([N+](=O)[O-])cc2O)c1 (centres undefined),8.2µM*,?,?,5.2µM*,-98*
CCNc1nc(NC(C)C)nc(N(C#N)CCOc2ccc(Cl)cc2Cl)n1,?,-23%,-16%,?,-21
CSc1ccccc1NC(=O)C1=CC(c2ccc(C)cc2)=NS(=O)(=O)N1C,-25%,0%,-5%,?,2
CCCn1cc(S(=O)(=O)c2ccccc2)c(=O)c2cc(F)c(N3CCCCCC3)cc21,26µM*,nt,nt,18µM*,nt
COc1cc(/C=C2\SC(=S)N(CCCCC(=O)O)C2=O)ccc1OS(=O)(=O)c1ccc(C)cc1,?,-9%,-2%,?,-87*
CC(=O)Nc1ccc([N+](=O)[O-])cn1,-11%,16%,12%,1%,24
COc1ccc2c(c1)c1c(c(=O)n(-c3ccc(C)cc3)c(=O)n1CC(=O)NCc1ccc(C)cc1)n2C,7.3µM*,nt,nt,6.5µM*,nt
C[C@H]1CCC(=O)N([C@H](CC#N)Cc2ccccc2)CC1,-6%,6%,8%,-10%,9
COc1ccc(-c2cccc3c2C2CC3CCN2C(=O)OCc2ccccc2)cc1 (centres undefined),?,1%,-5%,?,-20
CCCOc1ccc(-c2cc3onc(-c4ccccc4)c3c(=O)n2C)cc1,26µM*,17%,14%,18µM*,36
COc1ccc(CC2(c3ccccc3)NC(=O)NC2=O)cc1 (centres undefined),?,-29%,-22%,?,59
O=C(NCCN1CCC(n2c(=O)[nH]c3ccccc32)CC1)c1cc(F)cc(F)c1,-10%,-1%,-18%,-30%,-53*
CCn1cc(/C=N\NC(=O)c2ccc(Cl)cc2)cn1,6%,-1%,-3%,-5%,-4
CC(=O)OCn1ncc(N2CCOCC2)c(Br)c1=O,?,18%,15%,?,4
Cc1nc(C(=O)Nc2cc(F)cc(Cl)c2)sc1C1(C)CC(c2ccccc2)=NO1 (centres undefined),16µM*,-3%,-11%,21µM*,?
CCN(CC)C(=O)C1CCC(CNS(=O)(=O)c2cccc3nsnc23)CC1 (centres undefined),1%,-1%,-1%,-2%,20
CC1CCCC(NC(=S)NC(=O)c2ccco2)C1C (centres undefined),15µM*,-10%,-6%,?,15
FC(F)(F)c1nc2ccccc2n2c(-c3ccc(Cl)cc3Cl)nnc12,21µM*,?,?,21µM*,-4
CCN1C(=O)/C(=C\c2cn(CCC#N)nc2-c2ccc(F)cc2)SC1=S,?,2%,-3%,-29%,-24
SMILES,DT40 TDP1 CPT,HT1080 IDH1KD tx,HT1080-NT tox,TDP1 cell noCPT,IL1B secr inh
CCN(CC)S(=O)(=O)c1cccc(-c2nc3n(n2)Cc2ccccc2-3)c1,?,6%,4%,23µM*,-17
CCN(C(=O)c1nn(-c2ccc(C)cc2)c(=O)c2c1c1ccccc1n2C)c1ccc(F)cc1,?,nt,nt,13µM*,nt
Nc1ncnc2c1[nH]c(=S)n2C1OC(CO)C(O)C1O (centres undefined),2%,nt,nt,2%,nt
CCc1cc2c(=O)c(-c3nc4ccccc4n3C)c(C)oc2c(CN2CCN(CCO)CC2)c1O,16µM*,-4%,?,?,-4
COc1cccc(-c2noc(C3CCCN(C(=O)c4cccc(F)c4)C3)n2)c1 (centres undefined),?,-3%,1%,?,20
Cc1ccccc1NC(=O)Cn1c(=O)oc2ccccc21,3.7µM*,2%,14%,2.1µM*,13
O=C(c1ccc2c(c1)N(Cc1cccc(Cl)c1)C(=O)c1ccccc1S2=O)N1CCN(c2cccc(C(F)(F)F)c2)CC1 (centres undefined),16µM*,nt,nt,10µM*,nt
COc1cccc(NC(=O)c2sc3nc(C)c(C(=O)Nc4ccc(Cl)cc4)c(-c4ccc(Br)cc4)c3c2N)c1,?,nt,nt,7.3µM*,nt
COC(C[C@H]1O[C@H]1[C@H](O)COCc1ccccc1)OC,2%,3%,3%,-9%,12
C=CCSc1nnc(NC(=O)CN2C(=O)NC3(CCCC3)C2=O)s1,-5%,-5%,0%,2%,6
Cc1coc(NC(=O)CSc2nc(-c3ccc(Cl)cc3)cc(C(F)(F)F)c2C#N)n1,21µM*,-24%,?,?,43
CCCC(=O)NCCc1nc2ccccc2n1CCC,-14%,-3%,-1%,-29%,3
CCc1c(C)c2ccc(O)c(CN3CCN(c4ccc(F)cc4)CC3)c2oc1=O,21µM*,nt,nt,?,nt
CC(c1nccs1)N(C)C(=O)CCc1nnc(CCc2ccccc2)o1 (centres undefined),9%,6%,0%,-15%,7
O=C(CSc1nnc(C23CC4CC(CC(C4)C2)C3)o1)Nc1ccc(N2CCOCC2)c(Cl)c1,?,?,15%,18µM*,18
COc1cccc(C(=O)Nc2ccc(-c3nc4ccccc4o3)c(O)c2)c1,18µM*,?,?,16µM*,-5
COc1ccc(CCNS(=O)(=O)c2ccc(-n3cnnn3)cc2)cc1OC,13%,6%,7%,-5%,-13
Cc1cnc2c(c1SCC(=O)NCc1ccc(F)cc1)c(=O)n(C)c(=O)n2C,-4%,nt,nt,-26%,nt
COc1cc(S(=O)(=O)NCCCN2CCOCC2)ccc1-n1cnnn1,-25%,-2%,9%,-13%,18
CC(C)CCNC(=O)C(=O)NCC1OCCCN1S(=O)(=O)c1cccs1 (centres undefined),-6%,8%,11%,-21%,18
